Data: PubChem BioAssay (Tox21)
Results filed as inconclusive are left out. Where a call stands in place of a potency, no number is given. Activity calls are given as the source filed them. Calls follow the shape of the dose curve; as a rule, active = well fitted activation curve with a large enough effect in the repeat runs; inconclusive = weak or mixed curves; inactive = no such curve, though single readings can be large or run the other way.

molecular target: Aryl hydrocarbon receptor (Homo sapiens) (UniProt P35869); assay: qHTS assay to identify small molecule that activate the aryl hydrocarbon receptor (AhR) signaling pathway (AID 743085); settings: HepG2 AhR-luc (HG2L7.5c1), luciferase, 24 h; series mostly up to 70.3 µM; also: nearly all actives have a fitted effect of over 15% in size;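 as to activation: HG2L7.5c1 human HepG2 liver cells with stably integrated DRE-driven firefly reporter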
From the text: U.S. Tox21 Program National Center for Advancing Translational Sciences [NCATS] NIH Chemical Genomics Center [NCGC] U.S. Environmental Protection Agency [EPA] National Institutes of Environmental Health Sciences [NIEHS] National Toxicology Program [NTP] U.S. Food and Drug Administration [FDA] Tox21 Assay overview: The Aryl hydrocarbon Receptor (AhR), a member of the family of basic helix-loop-helix transcription factors, is crucial to adaptive responses to environmental changes. AhR mediates cellular responses to environmental pollutants such as aromatic hydrocarbons through induction of phase I and II enzymes but also interacts with other nuclear receptor signaling pathways. A cell based HepG2-AhR-luc assay (HG2L7.5c1 cell line, developed by Dr. Michael S. Denison, University of California at Davis, was used to assess the activation of AhR. HepG2 (human hepatocellular carcinoma) cells were stably transfected with an Ah receptor-responsive firefly luciferase reporter gene plasmid containing 20 dioxin responsive elements and luciferase reporter gene. Increased luciferase activity can be used to identify the compounds that induce AhR activation.
Tox21 Assay Protocol Summary: 4000 cells in 5 uL/well were dispensed into white wall/solid bottom 1536-well plates using a Multidrop Combi (Thermo Fisher Scientific Inc., Waltham, MA) dispenser. After the assay plates were incubated at 37C for 5 h, 23 nL of compound or DMSO vehicle was transferred to the assay plates by a pintool station (Kalypsys, San Diego, CA). The plates were incubated at 37C for 24 hr. After 1 ul/well of CellTiter-Fluor reagent (Promega, Madison, WI) was added into the assay plates using a Flying Reagent Dispenser (FRD) (Aurora Discovery, CA), the assay plates were incubated at 37C for 30 min. The fluorescence intensity in the plates was measured using a ViewLux plate reader (PerkinElmer, Shelton, CT), followed by the addition of 4 uL of ONE-Glo Luciferase Assay reagent (Promega) using an FRD (Aurora Discovery). After the assay plates were incubated at room temperature for 30 min, luminescence intensity was measured using a ViewLux plate reader (Perkin Elmer).
Potency is read from the fitted curve at half-maximal effect.

Aryl hydrocarbon receptor (Homo sapiens), sequence (P35869 whole entry, looked up): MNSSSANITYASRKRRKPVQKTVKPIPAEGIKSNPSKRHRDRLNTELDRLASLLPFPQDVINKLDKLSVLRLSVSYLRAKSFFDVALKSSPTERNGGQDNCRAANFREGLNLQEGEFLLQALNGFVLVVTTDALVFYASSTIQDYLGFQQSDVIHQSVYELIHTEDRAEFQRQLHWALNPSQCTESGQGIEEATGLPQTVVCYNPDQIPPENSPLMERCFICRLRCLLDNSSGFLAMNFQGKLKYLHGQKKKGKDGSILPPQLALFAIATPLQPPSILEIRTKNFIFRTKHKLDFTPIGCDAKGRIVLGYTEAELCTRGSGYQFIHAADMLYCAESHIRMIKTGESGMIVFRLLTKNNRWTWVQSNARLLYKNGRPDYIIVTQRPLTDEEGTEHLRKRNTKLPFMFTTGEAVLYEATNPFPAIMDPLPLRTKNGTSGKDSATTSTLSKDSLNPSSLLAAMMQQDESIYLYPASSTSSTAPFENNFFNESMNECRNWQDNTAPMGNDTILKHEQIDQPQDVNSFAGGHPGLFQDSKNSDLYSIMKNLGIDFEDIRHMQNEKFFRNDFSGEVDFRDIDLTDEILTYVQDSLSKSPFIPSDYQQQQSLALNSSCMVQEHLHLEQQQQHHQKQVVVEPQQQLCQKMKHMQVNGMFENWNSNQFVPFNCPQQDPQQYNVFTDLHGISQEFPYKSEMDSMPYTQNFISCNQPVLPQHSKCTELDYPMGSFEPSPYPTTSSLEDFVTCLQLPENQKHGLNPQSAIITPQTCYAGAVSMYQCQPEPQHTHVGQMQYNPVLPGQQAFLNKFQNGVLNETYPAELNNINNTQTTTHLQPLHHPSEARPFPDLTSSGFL

Structure (SMILES)	Potency
CC[C@H](N)c1ccccc1	inactive
CCNc1nc(Cl)nc(NC(C)(C)C)n1	inactive
CCCC(C)C1(CC)C(=O)N=C(S)NC1=O (stereo not given)	inactive
O=S1(=O)OCCO1	inactive
CCOP(=O)(CN(CCO)CCO)OCC	inactive
CN(C)C1CCCCC1	inactive
CCc1cc(OC)c(C[C@H](C)N)cc1OC	inactive
Oc1ccc2c3c1O[C@H]1[C@@H](O)C=C[C@H]4[C@@H](C2)NCC[C@@]341	inactive
C[N+]1(C)CCCCC1	inactive
CC(C)(C1CCC(O)CC1)C1CCC(O)CC1 (stereo not given)	inactive
Cc1ccc2c(c1)C1CN(C)CCC1N2 (stereo not given)	inactive
Oc1ccc(Cc2ccc(O)cc2)cc1	inactive
O=C(NC(O)C(Cl)(Cl)Cl)NC(O)C(Cl)(Cl)Cl (stereo not given)	inactive
NNC(N)=O	inactive
BrCc1ccc(Br)cc1	inactive
CCCN1CCC[C@@H]2Cc3nc(N)ncc3C[C@H]21	21.1 µM (active)
CN(C)C(=O)Oc1cc(OC(=O)N(C)C)cc(C(O)CNC(C)(C)C)c1 (stereo not given)	inactive
CN(CCO)CCO	inactive
CCNP(=S)(OC)O/C(C)=C/C(=O)OC(C)C (stereo not given)	4.86 µM (active)
CNC(=O)NC(O)C(Cl)(Cl)Cl (stereo not given)	inactive

Structure (SMILES)	Potency
CCOP(=S)(OCC)Oc1ccc(Cl)cc1Cl	19.3 µM (active)
CC1=C2[C@H]3OC(=O)[C@@H](C)[C@@H]3CC[C@@]2(C)C=CC1=O	inactive
COP(=O)(O)OC	inactive
CCOC(=O)N(C)N=O	inactive
CNC(=O)Oc1ccccc1C(C)C	inactive
O=C(Cl)OCc1ccccc1	inactive
COc1cccc([C@@]2(O)CCCC[C@@H]2CN(C)C)c1	inactive
CCCCCCCC(=O)Cl	inactive
[O-][Br+2]([O-])O	inactive
CC(C)[N+](C)(CCC(C(N)=O)(c1ccccc1)c1ccccc1)C(C)C	inactive
O=C(O)C(F)(F)C(F)(F)C(F)(F)C(F)(F)C(F)(F)C(F)(F)F	inactive
O=c1[nH]c2ccccc2o1	inactive
CCN(CCO)CCn1c(Cc2ccccc2)nc2c1c(=O)n(C)c(=O)n2C	inactive
CC(Cc1ccccc1)NCCn1cnc2c1c(=O)n(C)c(=O)n2C (stereo not given)	inactive
COC(=O)c1ccc(CBr)cc1	inactive
O=C(O)c1c(Cl)ccc2cc(Cl)cnc12	inactive
CCCCCCC(=O)CCCCCC/C=C/C[C@@H](O)[C@H](O)[C@@](N)(CO)C(=O)O	inactive
O=[N+]([O-])CCO	inactive
ClCC1CO1 (stereo not given)	inactive
CC(C)NCC(O)c1ccc([N+](=O)[O-])cc1 (stereo not given)	inactive
